Measured values published in PubChem BioAssay AID686978 (National Center for Advancing Translational Sciences (NCATS), 2013).
About 64,000 (15%) of roughly 420,000 compounds were called active. Roughly 27% stayed inconclusive and do not appear here. Not all results are given here. Values without a mark were called inactive. The call rests on the fitted dose curve; in most records, active means well fitted inhibition curve with a large enough effect; inconclusive means small, poorly fitted or top-dose-only effect; inactive means flat fitted curve, though single readings scatter.
On the % scale 0 is the no-effect control and ±100 the full control effect; potency means the concentration at half of the fitted maximal effect.

Assay: qHTS for Inhibitors of human tyrosyl-DNA phosphodiesterase 1 (TDP1): qHTS in cells in absence of CPT; further: nearly all actives have a fitted effect of over 55% in size
Conditions: DT40 Tdp1-/- hTDP1 cells, no CPT, ATP luminescence, 48 h; activity change, negative = growth inhibition: at 46.2 µM (top of the series)
Method in brief: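 No-CPT arm: Tdp1-/-;hTDP1 DT40 cells (400/well) plus compounds, incubated ≥48 hr at 37 °C. Readout CellTiter-Glo luminescence.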
For `Cc1ccc(C(=O)O)cc1N1C(=O)CCCC1=O`, the “activity change, negative = growth inhibition” value was -2.9%. With `COc1ccc(C2=NO[C@@H]3C(=O)N(Cc4ccccc4)C(=O)[C@H]23)cc1OC` the “activity change, negative = growth inhibition” value was 0.579%. In the case of `Cc1cc(NC(=O)COC(=O)c2ccc(F)c(S(=O)(=O)N3CCOCC3)c2)no1`, the “activity change, negative = growth inhibition” value is reported as 0.35%. In the case of `CC1(C)O[C@@H]2[C@H](O1)[C@@H](COS(=O)(=O)O)O[C@H]2n1ccc(=O)[nH]c1=O`, the “activity change, negative = growth inhibition” value is reported as 0.812%. For `COc1ccc(CC(=O)Nc2ccc3c(c2)CCC3)cc1S(=O)(=O)N1CCOCC1`, the “activity change, negative = growth inhibition” value was -18.7%. With `COc1c(C(=O)N2CCCC2)ccc2ccccc12` the “activity change, negative = growth inhibition” value was -25.1%. In the case of `CCC(c1nnnn1Cc1ccco1)N(CCc1ccccc1)Cc1cc2ccc(OC)cc2[nH]c1=O` (stereo not given), the Potency is reported as 29.1 µM (active). For `Cc1cc([N+](=O)[O-])ccc1NC(=O)C1CCCO1` (stereo not given), the “activity change, negative = growth inhibition” value was -7.79%. For `CN(C(=O)COC(=O)CCCc1c[nH]c2ccccc12)c1c(N)n(Cc2ccccc2)c(=O)[nH]c1=O`, the “activity change, negative = growth inhibition” value was 16.9%. For `CCCCC/C=C\C/C=C\CCCCCCCCCC(=O)O`, the activity change, negative = growth inhibition was 6.04% [at 4.12 µM]. In the case of `Cc1cnc(NC(=O)CSc2nnc(-c3ccccc3)n2Cc2ccccc2)s1`, the “activity change, negative = growth inhibition” value is reported as -22.3%. In the case of `O=C(NCCc1ccccn1)c1nc(Cn2cc([N+](=O)[O-])cn2)no1`, the “activity change, negative = growth inhibition” value is reported as 3.68%. With `CC(C)N(C(=O)Cn1cc(SCC(=O)N2CCCC2)c2ccccc21)C(C)C` the “activity change, negative = growth inhibition” value was 4.08%. With `CC(C)[C@H](NC(=O)N1c2ccccc2NC(=O)[C@@H]1C(C)C)C(=O)N[C@H](C(=O)O)c1ccccc1` the “activity change, negative = growth inhibition” value was 5.29%. In the case of `CCOC(=O)N1CCC(NC(=O)C(NS(=O)(=O)c2ccc3c(c2)CCN3C(=O)CC)C(C)C)CC1` (stereo not given), the “activity change, negative = growth inhibition” value is reported as -2.64%. For `CN(C(=O)CSc1nnc(-c2c[nH]c3ccccc23)o1)C1CCS(=O)(=O)C1` (stereo not given), the “activity change, negative = growth inhibition” value was -10.9%. For `CN1C=CC=C/C1=C1\SC(=S)N(Cc2ccccc2)C1=O`, the “activity change, negative = growth inhibition” value was -9.29%. In the case of `CC(=O)Nc1ccc(NC(=O)CSc2nnc3c4cc(Br)ccc4n(C)c3n2)cc1`, the “activity change, negative = growth inhibition” value is reported as -18.7%. For `COc1ccc(C/C(C)=N/NC(=O)c2cc(C)oc2C)cc1`, the “activity change, negative = growth inhibition” value was -17.1%. In the case of `CCOC(=O)CNc1nc2ccccc2n2c(C)nnc12`, the “activity change, negative = growth inhibition” value is reported as 18.8%. In the case of `CCCCCCCCOC1OC(CO)C(O)C(O)C1NC(C)=O` (stereo not given), the “activity change, negative = growth inhibition” value is reported as -3.29%. For `Cc1ccc(C(=O)NC2CCN(C(=O)N3CCOCC3)CC2)cc1`, the “activity change, negative = growth inhibition” value was -6.61%. For `CC(=O)NC(Cc1c[nH]c2ccccc12)C(=O)NCCc1ccccc1` (stereo not given), the “activity change, negative = growth inhibition” value was -12.3%. For `CCN1CCc2nc(NC(=O)c3cc(F)c(F)cc3Cl)sc2C1`, the “activity change, negative = growth inhibition” value was -22.7%. For `O=C(NCc1ccc(F)cc1)c1cc(C2CCCCN2C(=O)c2ccccn2)on1` (stereo not given), the Potency was 20.6 µM (active). With `CCSc1ccccc1C(=O)NCc1ccc(OC)cc1` the “activity change, negative = growth inhibition” value was -8.91%. With `COc1ccc(NC(=O)CSc2nc(N)c(-c3ccccc3)c(=O)[nH]2)cc1` the “activity change, negative = growth inhibition” value was 3.54%. With `COc1ccc(C(C(=O)NC(C)(C)C)N(C(=O)Cn2nnc3ccccc32)c2ccc(C(C)=O)cc2)cc1O` (stereo not given) the “activity change, negative = growth inhibition” value was -0.0142%. In the case of `CC1CCCN(Cc2c(O)ccc3c(=O)c(Oc4ccc(C(C)(C)C)cc4)c(C(F)(F)F)oc23)C1` (stereo not given), the “activity change, negative = growth inhibition” value is reported as -17.9%. With `Cc1nc2c(c(C)nn2-c2ccccc2)c(C)c1C` the “activity change, negative = growth inhibition” value was -4.15%. In the case of `OC[C@@H]1O[C@H](n2cnc3c(SCc4ccccc4)ncnc32)[C@H](O)[C@H]1O`, the Potency is reported as 11.2 µM (active). For `N[C@@H](Cc1ccccc1)C(=O)N1CCOCC1`, the “activity change, negative = growth inhibition” value was 14.3%. In the case of `CC1=C(c2ccc(C)cc2)S(=O)(=O)NC1=NCCCN1CCN(c2cc(C)ccc2C)CC1`, the Potency is reported as 3.66 µM (active). For `Cc1ccc(Cn2c(CCCNC(=O)C3CCCCC3)nc3ccccc32)cc1`, the Potency was 20.6 µM (active). In the case of `O=C(CSC1=NCCS1)Nc1nc(-c2ccccc2)cs1`, the “activity change, negative = growth inhibition” value is reported as -21.5%. With `C[C@H]1COc2cc(N3CCSCC3)ccc2S(=O)(=O)N1` the “activity change, negative = growth inhibition” value was -28.5%. For `O=C(COC(=O)Cn1cnc2ccccc2c1=O)NCc1ccccc1Cl`, the “activity change, negative = growth inhibition” value was 2.41%. With `COc1ccc(C2(CNC(=O)Cc3ccc(OC)c(OC)c3)CCCC2)cc1` the Potency was 20.6 µM (active). With `CCOc1cccc(-n2nnnc2-c2ccc(OC)cc2)c1` the Potency was 2.91 µM (active). For `CC(=O)Oc1ccc2c(=O)oc(-c3ccc([N+](=O)[O-])cc3)nc2c1`, the “activity change, negative = growth inhibition” value was -3.77%. For `COc1cccc(-c2nnc(NC(=O)c3ccc(S(=O)(=O)N(CC(C)C)CC(C)C)cc3)o2)c1`, the Potency was 4.61 µM (active). For `OC[C@@H]1CN(Cc2ccc3c(c2)OCO3)C[C@H](n2cnc3c(NCc4ccco4)ncnc32)O1`, the “activity change, negative = growth inhibition” value was -9.44%. With `Cc1ccc(Cc2nc(-c3cccc(C)c3)no2)cc1` the “activity change, negative = growth inhibition” value was -22.1%. For `COc1cc(N=Cc2c(O)[nH]c3ccccc23)cc(OC)c1OC`, the Potency was 13 µM (active). For `NS(=O)(=O)c1cccc(NC(=O)COC(=O)/C=C/c2ccco2)c1`, the “activity change, negative = growth inhibition” value was -3.67%. In the case of `Cn1c(N)cc(=O)n(C)c1=S`, the “activity change, negative = growth inhibition” value is reported as -14%. In the case of `N#C/C(=C\c1ccccc1F)c1nc2ccccc2c(=O)[nH]1`, the “activity change, negative = growth inhibition” value is reported as -10.4%. With `COc1ccc(-c2cc(NC=O)c3ncc(-c4cccc(C(=O)N(C)C)c4)n3c2)c(OC)c1` the Potency was 16.4 µM (active). With `O=C1/C(=C\c2ccccc2Cl)SC(=S)N1CCC(=O)N1CCCc2ccccc21` the Potency was 14.6 µM (active). For `O=C(O)c1ccc2c(c1)C(=O)N(c1ccc(/C=C/C(=O)c3ccccc3)cc1)C2=O`, the “activity change, negative = growth inhibition” value was 12.3%. For `CC(C)Cn1c(=O)c2ccccc2n2c(CCC(=O)NCc3ccccn3)nnc12`, the “activity change, negative = growth inhibition” value was 13.4%. With `CCOc1ccc(CCNC(=O)c2cc3c(=O)n(C)c4ccccc4c3n2C)cc1` the Potency was 14.6 µM (active). With `COc1ccc(NC(=O)C2CCCN(S(=O)(=O)c3cccc4nonc34)C2)cc1Cl` (stereo not given) the “activity change, negative = growth inhibition” value was -4.62%. In the case of `C[C@]12c3[nH]c4ccc(Cl)cc4c3CCN1C(=O)[C@@H](CC(=O)NCCCn1ccnc1)C[C@@H]2C(=O)N1CCOCC1`, the “activity change, negative = growth inhibition” value is reported as -13.3%. For `CCc1ccccc1NS(=O)(=O)c1ccc2nc(-c3ccccc3)[nH]c2c1`, the Potency was 9.2 µM (active).
